# SMARCA2 activ = increases SMARCA2 function in MMTV reporter cells; MG213 cells, MMTV-luciferase reporter, dexamethasone, overnight; activation, % at 9.1 µM; actives 1% (n = 370,000); AID 652017; in the data active = activation above about 7.8%;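 also: 0% = vehicle wells and 100% = reference activator wells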
# DAX1 inh-1 = inhibitors of human orphan nuclear receptor DAX1 (NR0B1); actives 0.99% (n = 340,000); P51843; HEK293 Gal4-DAX1 luciferase reporter, luminescence; inhibition, % at 6.75 µM;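 active = inhibition above the mean over all tested compounds plus 3 SD, cut at about 4.2% in these data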;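 also: 0% = DAX1-transfected cells with DMSO and 100% = empty-vector control cells with DMSO; inhibition shows as a rise in luminescence from relieved DAX1 repression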
# Target sequence (P51843 207-470 limits assumed): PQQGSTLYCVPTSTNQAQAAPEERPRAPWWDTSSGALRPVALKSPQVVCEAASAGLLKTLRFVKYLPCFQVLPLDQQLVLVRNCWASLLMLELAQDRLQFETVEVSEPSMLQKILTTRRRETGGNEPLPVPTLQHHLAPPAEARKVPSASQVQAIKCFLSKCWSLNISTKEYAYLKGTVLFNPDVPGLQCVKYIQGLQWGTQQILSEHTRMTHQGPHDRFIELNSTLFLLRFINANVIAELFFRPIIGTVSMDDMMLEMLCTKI
# hgDAF-12 ag = agonists of H. glycines DAF-12 nuclear receptor; activation, % at 6.8 µM; HEK293 GAL4-hgDAF12 UAS-luciferase reporter, agonist luminescence; normalized to butyrate control; actives 1.8% (n = 370,000);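 active = activation above a cutoff set at the mean of all screened compounds plus 3 SD, cut at about 10% in these data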;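 also: 0% = DMSO wells and 100% = sodium butyrate wells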
# DAX1 inh-2 = inhibitors of DAX1 repression of SF-1 activated StAR promoter; inhibition, % at 6.8 µM; HEK293T StAR-luciferase reporter, SF-1/DAX-1 repression relief; actives 1.1% (n = 370,000);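 active = inhibition above the mean over all tested compounds plus 3 SD, cut at about 3.6% in these data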;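 also: 0% = DAX-1 cells with DMSO and 100% = cells lacking DAX-1 with DMSO; higher inhibition means more luminescence from relief of DAX-1 repression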
# ssDAF-12 act = S. stercoralis DAF-12 activation, primary screen. activation, % at 6.8 µM. actives 1% (n = 370,000). AID 652126. HEK293 ssDAF-12/GRIP1 lit1-tk-luc reporter, luminescence; % of 3 µM dafachronic acid response;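 active = activation above the mean over all tested compounds plus 3 SD, cut at about 0.9% in these data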;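 also: 0% = DMSO-only wells and 100% = 3 µM delta7-dafachronic acid wells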
# hcDAF-12 act = activates DAF-12 receptor from parasite H. contortus | HEK293 hcDAF-12 lit1-tk-luc reporter, luminescence; 0% DMSO, 100% Δ7-dafachronic acid | activation, % at 6.8 µM | actives 1.4% (n = 370,000);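 active = activation above the mean of all tested compounds plus 3 SD, cut at about 5.5% in these data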;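 also: 100% = response to 3 µM Δ7-dafachronic acid high control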
# SMARCA2 conf = SMARCA2 activation, confirmation screen. shares compounds with SMARCA2 activ. actives 30% (n = 3,500). MG213 cells, MMTV-luciferase with dexamethasone, luminescence, overnight; MG213 cells expressing E1A, Rb sequestered; DMSO wells 0%, reference activator 100%. activation, % at 9.1 µM;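 active = activation above its plate's cutoff, the mean activation of tested wells plus 3 SD, cut at about 7.9% in these data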
# VP16 Luc act = activates GAL4-VP16 luciferase, flagging SMARCA2 activator hits | shares compounds with SMARCA2 activ | HEK293 GAL4-VP16 pG5luc reporter, luciferase luminescence; scaled: DMSO wells 0%, SAHA wells 100% | activation, % at 9.1 µM | actives 41% (n = 3,500);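 active = activation above the solvent-only control well mean plus 3 SD, averaged across control plates, cut at about 5.2% in these data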
# * hit, by the source's call; x = not tested or not shown. Hits are enriched below; roughly 4.8% of the tested compounds scored in any of these assays.
SMILES,SMARCA2 activ,DAX1 inh-1,hgDAF-12 ag,DAX1 inh-2,ssDAF-12 act,hcDAF-12 act,SMARCA2 conf,VP16 Luc act
CCC(N=c1cc(-c2ccc(OC)c(OC)c2)oc2ccc(C)cc12)C(=O)O (configuration not stated),1,1,1,0,-1,-3,x,x
O=C(CNC(=O)c1ccccc1F)NCCc1ccc(Cl)cc1,-1,-1,0,0,-1,0,x,x
COc1ccc(CN(C)C(=O)c2ccc3c(=O)n4c(nc3c2)CCC4)cc1,8.2*,0,-1,-1,-1,-4,-3,0
CN(Cc1cc(=O)[nH]c2ccccc12)C(=O)c1ccccc1,9.4*,1,3,0,0,5,0,1
COc1cc2ccccc2cc1C(=O)NC1CCC(C)CC1 (configuration not stated),12*,1,6,2,-1,0,3,7.6*
Cc1ccc(NC(=S)N(CCCN2CCCC(C)C2)Cc2ccco2)cc1C (configuration not stated),9.2*,0,1,0,-1,1,-1,1
O=C(N/N=C/c1ccc(Cl)cc1Cl)c1n[nH]c2c1CCCC2,9.5*,0,2,1,-1,0,6,8.0*
CCN1CCN(CCCN(Cc2ccco2)C(=S)Nc2ccc(Cl)c(C)c2)CC1,0,-1,-4,1,-1,-1,x,x
Cc1ccccc1Cn1cc(NS(=O)(=O)c2cn(C)nc2C)cn1,8.8*,1,-2,-2,-1,-1,-2,2
COc1ccc(S(=O)(=O)N2CCOCC2)cc1NC(=O)CCCSc1ccccc1,9.3*,1,0,1,-1,1,-2,2
COC(=O)c1sc(-c2ccc(Cl)cc2)cc1NC(=O)/C=C/C(=O)O,9.1*,0,2,0,-1,0,0,-1
S=C1c2ccccc2CN1c1ccccc1,10*,1,5,0,-1,6.0*,4,3
CC1(C(=O)Nc2cnc3ccccc3c2)CCN1Cc1ccc2ccccc2c1 (configuration not stated),12*,x,0,-1,-2,0,-2,1
Cc1cc(C)c(C#N)c(Oc2ccccc2Br)n1,1,-1,0,0,-1,0,x,x
CC(=O)N1CC(C)Oc2ccc(S(=O)(=O)NC(CC(=O)O)c3ccc(C)cc3C)cc21 (configuration not stated),0,0,1,0,-1,0,x,x
O=C1/C(=C/c2ccco2)Cc2ccccc21,11*,-1,7,0,0,1,13*,4
Cn1c(SCCc2ccccc2)nnc1-c1ccco1,9.4*,x,13*,2,0,5,6,5
Cc1ccc(-c2nnc(-c3cccs3)o2)cc1,10.0*,2,11*,4.4*,1.4*,8.8*,8.2*,9.2*
O=C(O)c1cccc2c1C(=O)N(c1ccccc1)C2,3,0,0,0,-1,0,x,x
O=C(Nc1ccc2nc(-c3ccccc3)oc2c1)c1ccco1,0,1,3,1,-1,0,x,x
CN(C)c1ccc(/C=C/C(=O)c2cc(Cl)ccc2O)cc1,-1,0,0,0,-1,-3,x,x
CCCCCCN[C@H]1CCC2C3CC=C4C[C@@H](O)CC[C@]4(C)C3CC[C@@]21C (some centres not stated),11*,-1,-1,0,-1,0,9.7*,1
O=C(Oc1ccc(/C=N/NC(=O)c2ccccc2O)cc1)c1ccccc1,2,1,3,0,-1,-1,x,x
O=C(Nc1ccc2[nH]ncc2c1)c1cccc(F)c1,4,2,8,1,0,0,x,x
CCN(CC)CCCNC(=O)c1ccc(CS(=O)(=O)c2ccccc2OC)o1,2,2,2,0,-1,-1,x,x
SMILES,SMARCA2 activ,DAX1 inh-1,hgDAF-12 ag,DAX1 inh-2,ssDAF-12 act,hcDAF-12 act,SMARCA2 conf,VP16 Luc act
Cc1nc(Nc2ccncc2)c2oc3ccccc3c2n1,10*,0,4,0,-1,0,20*,1
COc1cccc(C(=O)O/N=C(\N)CS(=O)(=O)c2ccccc2)c1,12*,2,4,4,0,1,2,2
CN(C)c1ccc(NC(=O)Nc2ccc3c(c2)nnn3C)cc1,20*,6.5*,6,0,0,1,11*,6.1*
O=[N+]([O-])c1ccc2nc(-c3ccc(Cl)cc3)n(OCc3ccccc3)c2c1,11*,2,9,3,0,2,7,11*
CC(/C=C1\SC(=S)N(NC(=O)c2ccc(O)cc2)C1=O)=C\c1ccccc1,9.0*,0,4,0,0,-2,1,1
CCOc1ccccc1N(CC(=O)Nc1ccc(S(=O)(=O)N2CCOCC2)cc1)S(=O)(=O)c1ccccc1,x,0,x,x,x,x,x,x
COc1cc(NC(=O)CN2c3ccccc3CC2C)cc(OC)c1OC (configuration not stated),-2,1,1,0,-1,-2,x,x
CC(Sc1nnc(NC2CCCCC2)s1)C(=O)Nc1ccc2c(c1)C(=O)c1ccccc1C2=O (configuration not stated),10.0*,2,4,2,-1,1,3,12*
CCCN(CCC)CCCNC(=S)Nc1ccc2nc(N3CCN(C)CC3)cc(C)c2c1,10*,2,0,1,-1,2,8.3*,1
CC1(N=Cc2cc(Cl)ccc2O)COP(=O)(Nc2ccccc2)OC1 (configuration not stated),8.2*,1,4,0,0,3,-1,1
O=C(/C=C/c1ccccc1Cl)Nc1ccc2c(c1)C(=O)NC2=O,-7,0,2,0,-2,-2,x,x
O=c1oc2ccccc2c(NC2CCCCC2)c1NS(=O)(=O)c1ccc(Br)cc1,x,1,x,x,x,x,x,x
CN(C(=O)c1ccc(Cl)cc1)C1CCS(=O)(=O)C1 (configuration not stated),-2,-1,0,1,-1,-2,x,x
CN(C)CCNC(=O)C(=O)NCC1OCCN1S(=O)(=O)c1ccc(F)cc1 (configuration not stated),6,0,-2,0,-1,0,x,x
CCOc1ccccc1N(CC(=O)Nc1ccc(S(=O)(=O)N2CCOCC2)cc1)S(C)(=O)=O,12*,0,1,1,-1,0,-1,1
